Source: PubChem BioAssay (Tox21)
Unmarked numbers belong to inactive results. Records with an inconclusive call do not appear. Where a call stands in place of a potency, no number is given. Activity calls are given as the source filed them. Calls come from the whole dose curve; as a rule, active = well fitted curve in the direction sought with a large enough effect in the repeat runs; inconclusive = weak or mixed curves; inactive = no such curve, though single readings can be large; an effect the other way counts as inactive or inconclusive.

How the values were obtained:
[1] = Human pregnane X receptor (PXR) small molecule agonists, qHTS cell viability counter screen (AID 1346977); note: nearly all actives have a fitted effect of over 50% in size
Summary of the method: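 HepG2 cells stably carrying the PXR-Luc reporter are cultured with 5% charcoal-stripped FBS and treated with compounds for 24hr. CellTiter-Fluor is added at 23hr and fluorescence is read after 1hr.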

[2] = Caspase-3/7 induction in HepG2 cells by small molecules, qHTS assay (AID 1346978); note: nearly all actives have a fitted effect of over 15% in size
Summary of the method: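 Wild-type HepG2 cells (2,000/well) were settled 5 h at 37 C, 5% CO2, then exposed to compounds in DMSO for 17 h. Caspase-3/7 activity was read by luminescence 30 min after adding Caspase-Glo 3/7 reagent at room temperature.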

[3] = Caspase-3/7 induction in CHO-K1 cells by small molecules, qHTS cell viability counter screen (AID 1346979); note: nearly all actives have a fitted effect of over 35% in size
Summary of the method: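 Seeding: 1,500 CHO-K1 cells/well. Rest: 5hr, 37C. Treatment: compounds in DMSO, 16hr. Read: CellTiter-Fluor, 1hr, fluorescence.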

[4] = Caspase-3/7 induction in CHO-K1 cells by small molecules, qHTS assay (AID 1346980); note: nearly all actives have a fitted effect of over 15% in size
Summary of the method: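 Wild-type cells were seeded at 1,500 per well and settled 5 hr at 37 C, 5% CO2, then exposed to DMSO-dissolved compounds for 17 hr. Caspase-Glo 3/7 reagent was added, and luminescence was read after 30min at room temperature.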

[5] = Caspase-3/7 induction in HepG2 cells by small molecules, qHTS cell viability counter screen (AID 1346981); note: series mostly up to about 92 µM; nearly all actives have a fitted effect of over 30% in size
Summary of the method: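 Fluorescence read-out of live-cell protease activity (CellTiter-Fluor) after 1 hr with reagent. This was measured in the same wells as the caspase-3/7 luminescence, on HepG2 cells exposed to DMSO-dissolved compounds for 16 hr at 37 C.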

[6] = target: Nuclear receptor subfamily 1 group I member 2 (Homo sapiens) (UniProt O75469); test: Human pregnane X receptor (PXR) small molecule agonists, qHTS assay (AID 1346982); note: nearly all actives have a fitted effect of over 35% in size; note: potency is the fitted concentration of half-maximal effect
Sequence of Nuclear receptor subfamily 1 group I member 2 (Homo sapiens) (O75469 whole entry, looked up): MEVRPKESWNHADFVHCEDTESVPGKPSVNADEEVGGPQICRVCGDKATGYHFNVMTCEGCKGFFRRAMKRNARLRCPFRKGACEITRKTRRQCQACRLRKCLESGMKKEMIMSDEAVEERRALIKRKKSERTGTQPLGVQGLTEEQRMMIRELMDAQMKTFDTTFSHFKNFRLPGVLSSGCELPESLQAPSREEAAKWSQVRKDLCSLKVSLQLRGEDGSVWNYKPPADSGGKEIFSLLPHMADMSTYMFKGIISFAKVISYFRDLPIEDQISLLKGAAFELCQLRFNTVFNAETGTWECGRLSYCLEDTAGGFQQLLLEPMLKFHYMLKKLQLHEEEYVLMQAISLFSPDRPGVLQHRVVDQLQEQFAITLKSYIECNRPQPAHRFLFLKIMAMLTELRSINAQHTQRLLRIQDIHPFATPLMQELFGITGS
Summary of the method: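 HepG2 PXR-Luc reporter line, 5% charcoal-stripped FBS; 5 hr pre-incubation, compound (DMSO) 24 hr at 37 C/5% CO2; ONE-Glo 30 min RT; luminescence read-out.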

[7] = target: Nuclear receptor subfamily 1 group I member 2 (Rattus norvegicus) (UniProt Q9R1A7); test: Rat pregnane X receptor (rPXR) activation by small molecules, qHTS assay (AID 1346983); conditions: rPXR luciferase reporter cells, One-Glo luminescence, 24 h; active compounds read high; note: nearly all actives have a fitted effect of over 20% in size
Sequence of Nuclear receptor subfamily 1 group I member 2 (Rattus norvegicus) (Q9R1A7 whole entry, looked up): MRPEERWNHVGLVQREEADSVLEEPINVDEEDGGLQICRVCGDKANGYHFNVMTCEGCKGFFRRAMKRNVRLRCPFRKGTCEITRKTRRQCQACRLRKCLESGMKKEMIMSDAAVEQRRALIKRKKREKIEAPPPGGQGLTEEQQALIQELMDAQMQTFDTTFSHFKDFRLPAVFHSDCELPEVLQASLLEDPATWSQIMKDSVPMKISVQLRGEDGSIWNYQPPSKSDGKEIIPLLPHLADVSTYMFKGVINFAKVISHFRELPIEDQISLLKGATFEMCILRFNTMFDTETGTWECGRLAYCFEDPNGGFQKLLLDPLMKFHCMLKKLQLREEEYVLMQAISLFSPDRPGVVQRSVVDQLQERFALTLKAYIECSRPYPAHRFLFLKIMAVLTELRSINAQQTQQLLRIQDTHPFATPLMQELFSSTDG
Summary of the method: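 Cell-based rPXR luciferase reporter assay, 2,000 cells per well, rested 5hr at 37 C before compound addition in DMSO, then 24 hr at 37 C. One-Glo reagent was added and luminescence read after 30 min at room temperature.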

[8] = target: Nuclear receptor subfamily 1 group I member 2 (Homo sapiens) (UniProt O75469); test: Human pregnane X receptor (PXR) activation by small molecules, qHTS assay (AID 1346985); note: nearly all actives have a fitted effect of over 40% in size
Summary of the method: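 DPX-2 cells (HepG2 co-transfected with a PXR response element and a CYP3A4-promoter luciferase construct) were seeded at 2,000 per well, rested 5 hr at 37C, then exposed to DMSO-dissolved compounds for 24 hr. Activation was read as luciferase luminescence.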

[9] = target: Cytochrome P450 2C19 (Homo sapiens) (UniProt P33261); test: Cytochrome P450 Family 2 Subfamily C Member 19 (CYP2C19) small molecule antagonists: luciferase reporter qHTS assay (AID 1671197); note: nearly all actives have a fitted effect of over 65% in size; note: potency is the fitted concentration of half-maximal effect
Sequence of Cytochrome P450 2C19 (Homo sapiens) (P33261 whole entry, looked up): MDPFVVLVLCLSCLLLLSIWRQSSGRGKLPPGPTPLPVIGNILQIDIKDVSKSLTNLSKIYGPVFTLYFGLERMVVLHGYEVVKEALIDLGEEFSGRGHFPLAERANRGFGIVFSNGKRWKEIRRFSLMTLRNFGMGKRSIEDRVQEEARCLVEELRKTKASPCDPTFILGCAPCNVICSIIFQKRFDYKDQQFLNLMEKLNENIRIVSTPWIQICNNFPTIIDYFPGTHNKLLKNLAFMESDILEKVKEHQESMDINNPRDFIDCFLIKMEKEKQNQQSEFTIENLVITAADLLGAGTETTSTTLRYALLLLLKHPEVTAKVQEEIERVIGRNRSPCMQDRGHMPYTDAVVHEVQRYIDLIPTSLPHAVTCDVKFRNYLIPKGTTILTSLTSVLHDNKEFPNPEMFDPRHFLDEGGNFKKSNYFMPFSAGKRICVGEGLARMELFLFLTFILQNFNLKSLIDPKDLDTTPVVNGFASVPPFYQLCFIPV
Summary of the method: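 Light output is proportional to CYP2C19 activity: proluciferin substrate is converted to luciferin, then detected by a luciferin detection reagent that also stops the 1 h, 37C NADPH-driven reaction. Ketoconazole serves as positive control.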

[10] = target: Cytochrome P450 1A2 (Homo sapiens) (UniProt P05177); test: Cytochrome P450 Family 1 Subfamily A Member 2 (CYP1A2) small molecule antagonists: luciferase reporter qHTS assay (AID 1671199); note: nearly all actives have a fitted effect of over 50% in size; note: potency is the fitted concentration of half-maximal effect
Sequence of Cytochrome P450 1A2 (Homo sapiens) (P05177 whole entry, looked up): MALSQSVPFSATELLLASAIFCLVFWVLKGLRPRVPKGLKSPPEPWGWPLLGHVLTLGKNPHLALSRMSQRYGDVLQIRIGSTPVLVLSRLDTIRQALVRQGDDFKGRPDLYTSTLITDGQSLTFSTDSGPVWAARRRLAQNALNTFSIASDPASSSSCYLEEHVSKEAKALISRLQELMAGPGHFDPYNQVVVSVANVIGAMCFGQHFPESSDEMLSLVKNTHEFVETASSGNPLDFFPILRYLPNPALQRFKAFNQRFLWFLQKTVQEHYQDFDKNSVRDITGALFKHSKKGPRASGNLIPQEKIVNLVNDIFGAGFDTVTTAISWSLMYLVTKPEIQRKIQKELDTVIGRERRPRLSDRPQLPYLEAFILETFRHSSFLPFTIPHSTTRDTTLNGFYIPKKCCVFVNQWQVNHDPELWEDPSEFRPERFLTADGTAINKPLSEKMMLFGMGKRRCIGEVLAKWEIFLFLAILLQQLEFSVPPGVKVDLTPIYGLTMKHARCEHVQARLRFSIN
Summary of the method: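 Luminescence readout (relative luminescence units) after luciferin detection reagent, 20 min RT. Preceded by 1 h room-temperature CYP1A2 reaction with NADPH regeneration solution following 10 min compound preincubation with enzyme and proluciferin substrate. Furafylline positive control.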

[11] = target: Cytochrome P450 3A4 (Homo sapiens) (UniProt P08684); test: Cytochrome P450 Family 3 Subfamily A Member 4 (CYP3A4) small molecule antagonists: luciferase reporter qHTS assay (AID 1671201); note: series mostly up to about 120 µM; nearly all actives have a fitted effect of over 50% in size
Sequence of Cytochrome P450 3A4 (Homo sapiens) (P08684 whole entry, looked up): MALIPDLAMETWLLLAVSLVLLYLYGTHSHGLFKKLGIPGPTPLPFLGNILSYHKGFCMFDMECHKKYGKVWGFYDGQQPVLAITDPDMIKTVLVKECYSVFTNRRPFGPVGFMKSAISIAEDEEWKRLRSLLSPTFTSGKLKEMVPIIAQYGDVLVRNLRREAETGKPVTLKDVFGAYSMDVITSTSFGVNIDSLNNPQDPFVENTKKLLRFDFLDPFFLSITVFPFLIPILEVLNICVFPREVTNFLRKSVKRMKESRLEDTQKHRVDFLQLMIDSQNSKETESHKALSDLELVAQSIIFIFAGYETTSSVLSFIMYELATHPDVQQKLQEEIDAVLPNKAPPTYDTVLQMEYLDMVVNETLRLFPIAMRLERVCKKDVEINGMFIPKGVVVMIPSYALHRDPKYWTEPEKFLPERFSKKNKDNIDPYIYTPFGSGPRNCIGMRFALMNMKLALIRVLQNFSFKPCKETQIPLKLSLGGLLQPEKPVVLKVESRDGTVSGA
Summary of the method: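 Enzyme and proluciferin substrate are mixed with test chemicals for 10 min, then NADPH regeneration system drives turnover for 1 h at room temperature. A detection reagent halts the reaction; luminescence after 20 min gives relative activity.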

[12] = target: Cytochrome P450 2D6 (Homo sapiens) (UniProt P10635); test: Cytochrome P450 Family 2 Subfamily D Member 6 (CYP2D6) small molecule antagonists: luciferase reporter qHTS assay (AID 1671196); note: nearly all actives have a fitted effect of over 50% in size; note: potency is the fitted concentration of half-maximal effect
Sequence of Cytochrome P450 2D6 (Homo sapiens) (P10635 whole entry, looked up): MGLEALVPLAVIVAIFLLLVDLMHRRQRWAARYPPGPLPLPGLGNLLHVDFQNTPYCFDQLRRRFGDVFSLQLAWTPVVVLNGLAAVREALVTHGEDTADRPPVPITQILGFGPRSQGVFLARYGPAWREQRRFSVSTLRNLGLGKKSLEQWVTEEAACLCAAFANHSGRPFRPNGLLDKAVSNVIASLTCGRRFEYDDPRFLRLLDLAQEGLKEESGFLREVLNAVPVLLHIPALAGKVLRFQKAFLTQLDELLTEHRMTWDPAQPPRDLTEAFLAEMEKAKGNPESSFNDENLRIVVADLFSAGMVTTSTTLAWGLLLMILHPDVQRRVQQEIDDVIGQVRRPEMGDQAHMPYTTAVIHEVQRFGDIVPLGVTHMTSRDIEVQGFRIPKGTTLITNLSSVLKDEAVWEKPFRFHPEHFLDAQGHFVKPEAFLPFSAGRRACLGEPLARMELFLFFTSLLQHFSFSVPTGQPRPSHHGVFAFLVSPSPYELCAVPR
Summary of the method: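 Luminogenic proluciferin substrate, CYP2D6 enzyme; 10 min RT preincubation with compound, NADPH regeneration system added, 1 h RT. Stop/detection reagent, 20 min RT, luminescence read (RLU). Signal proportional to CYP activity.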

[13] = target: Cytochrome P450 2C9 (Homo sapiens) (UniProt P11712); test: Cytochrome P450 Family 2 Subfamily C Member 9 (CYP2C9) small molecule antagonists: luciferase reporter qHTS assay (AID 1671198); note: nearly all actives have a fitted effect of over 50% in size; note: potency is the fitted concentration of half-maximal effect
Sequence of Cytochrome P450 2C9 (Homo sapiens) (P11712 whole entry, looked up): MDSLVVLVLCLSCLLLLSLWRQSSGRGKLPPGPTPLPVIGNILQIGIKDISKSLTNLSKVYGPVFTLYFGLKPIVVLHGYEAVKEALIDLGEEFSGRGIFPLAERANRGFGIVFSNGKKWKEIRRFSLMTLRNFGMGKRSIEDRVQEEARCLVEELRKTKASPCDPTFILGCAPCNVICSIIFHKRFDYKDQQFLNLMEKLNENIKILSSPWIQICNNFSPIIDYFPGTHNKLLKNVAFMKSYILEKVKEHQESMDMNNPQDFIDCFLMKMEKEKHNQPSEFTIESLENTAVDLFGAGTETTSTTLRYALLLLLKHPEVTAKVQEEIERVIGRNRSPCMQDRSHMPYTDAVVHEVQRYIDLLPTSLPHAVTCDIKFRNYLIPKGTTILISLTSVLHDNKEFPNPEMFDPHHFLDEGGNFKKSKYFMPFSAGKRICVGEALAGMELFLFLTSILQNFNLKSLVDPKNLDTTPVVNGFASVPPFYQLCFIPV
Summary of the method: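 CYP2C9 activity was measured with a P450-Glo proluciferin substrate. Enzyme–substrate mix was held with compound for 10 min at room temperature, then NADPH regeneration solution was added for 1 h at 37C. Luciferin product was read as luminescence.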

[14] = target: Voltage-gated inwardly rectifying potassium channel KCNH2 (Homo sapiens) (UniProt Q12809); test: Human Ether-a-go-go-Related Gene (hERG) channel small molecule antagonists: fluorescence cell-based qHTS assay (AID 1671200)
Sequence of Voltage-gated inwardly rectifying potassium channel KCNH2 (Homo sapiens) (Q12809 whole entry, looked up): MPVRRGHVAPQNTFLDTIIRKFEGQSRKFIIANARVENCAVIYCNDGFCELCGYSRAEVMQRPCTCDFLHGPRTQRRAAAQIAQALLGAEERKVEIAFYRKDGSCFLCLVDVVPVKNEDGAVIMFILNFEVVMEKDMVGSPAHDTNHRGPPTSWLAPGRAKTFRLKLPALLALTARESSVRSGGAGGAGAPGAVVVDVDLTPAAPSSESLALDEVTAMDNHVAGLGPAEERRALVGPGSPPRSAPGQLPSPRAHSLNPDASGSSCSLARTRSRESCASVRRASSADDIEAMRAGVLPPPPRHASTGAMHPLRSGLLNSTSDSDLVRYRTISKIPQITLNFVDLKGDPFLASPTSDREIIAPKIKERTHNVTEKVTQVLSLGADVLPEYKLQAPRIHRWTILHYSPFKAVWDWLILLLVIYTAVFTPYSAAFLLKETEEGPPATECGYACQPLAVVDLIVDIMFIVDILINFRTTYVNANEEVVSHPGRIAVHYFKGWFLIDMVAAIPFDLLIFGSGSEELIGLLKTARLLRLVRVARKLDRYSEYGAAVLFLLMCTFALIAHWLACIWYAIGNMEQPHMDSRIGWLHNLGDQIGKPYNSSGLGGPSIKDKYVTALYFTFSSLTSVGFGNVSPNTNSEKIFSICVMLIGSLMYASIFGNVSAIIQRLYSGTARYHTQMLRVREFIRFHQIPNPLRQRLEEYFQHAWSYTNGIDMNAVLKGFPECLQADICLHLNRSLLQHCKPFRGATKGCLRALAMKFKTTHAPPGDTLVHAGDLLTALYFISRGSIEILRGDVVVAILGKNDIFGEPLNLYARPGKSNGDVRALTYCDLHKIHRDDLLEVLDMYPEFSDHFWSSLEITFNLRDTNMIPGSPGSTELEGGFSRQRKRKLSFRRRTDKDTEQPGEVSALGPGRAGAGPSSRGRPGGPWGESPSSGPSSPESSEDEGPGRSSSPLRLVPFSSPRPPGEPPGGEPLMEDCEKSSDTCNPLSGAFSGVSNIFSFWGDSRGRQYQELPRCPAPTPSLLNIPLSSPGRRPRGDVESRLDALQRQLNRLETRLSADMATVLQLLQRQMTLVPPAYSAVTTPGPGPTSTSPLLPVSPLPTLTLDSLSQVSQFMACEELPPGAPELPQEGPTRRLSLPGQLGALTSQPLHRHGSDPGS
Summary of the method: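 First, 1000 cells per well are seeded and cultured overnight at 37 C. Next, FluxOR II dye is loaded for 1 h at room temperature, protected from light. After 10 more minutes, stimulus is added and fluorescence is read.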

[15] = target: Nuclear receptor subfamily 1 group I member 2 (Homo sapiens) (UniProt O75469); test: CYP3A4 induction through human pregnane X receptor (PXR) by small molecules, qHTS assay (AID 1346984); note: nearly all actives have a fitted effect of over 40% in size
Summary of the method: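 HepG2-derived DPX-2 line carrying PXR plus a CYP3A4-promoter luciferase reporter; cells plated 5 hr, compound-exposed 24 hr at 37C. CYP3A4 activity probed with 3uM (final) Luciferin-IPA for 3hr, then luciferase read after One-Glo.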

Structure (SMILES) | Potency [1] | Potency [2] | Potency [3] | outcome [4] | Potency [5] | Potency [6] | max activation [7] [%] | Potency [8] | Potency [9] | Potency [10] | Potency [11] | Potency [12] | Potency [13] | Potency [14] | Potency [15]
C[C@H](N)[C@H](O)c1cccc(O)c1 | inactive | inactive | inactive | inactive | inactive | inactive | -0.575 | inactive | inactive | inactive | inactive |  |  |  | 
NS(=O)(=O)c1cc2c(cc1Cl)CN(C1CCCCC1)C2=O | inactive | inactive | inactive | inactive | inactive | 29.8 µM (active) |  |  | inactive | inactive | inactive | inactive | inactive | inactive | 
CC(=O)CCCCn1c(=O)c2c(ncn2C)n(C)c1=O | inactive | inactive | inactive | inactive | inactive | inactive | -1.72 | inactive | inactive | inactive | inactive | inactive |  | inactive | inactive
O=C(NCCc1c[nH]c2ccccc12)c1cccnc1 | inactive | inactive | inactive | inactive | inactive | 26.6 µM (active) |  | inactive | 7.76 µM (active) | 12.9 µM (active) |  |  |  | inactive | inactive
CC(C)(C)c1cc(CCC(=O)NN)cc(C(C)(C)C)c1O | inactive | inactive | inactive | inactive | inactive | 34.4 µM (active) |  |  | 6.33 µM (active) | 8.94 µM (active) |  | 35.6 µM (active) | 5.03 µM (active) | inactive | 
CC(=O)Nc1cccc(C)c1 | inactive | inactive | inactive | inactive | inactive | inactive |  |  | 71.3 µM (active) |  | inactive | inactive | inactive |  | 
CCN1CCc2nc(N)oc2CC1 | inactive | inactive | inactive | inactive | inactive | inactive | -5.4 | inactive | inactive | inactive |  |  |  | inactive | inactive
CCN(C)C(=O)Oc1cccc([C@H](C)N(C)C)c1 | inactive | inactive | inactive | inactive | inactive | inactive | 7.36 | inactive | inactive | inactive | inactive |  |  | inactive | 
CCOCCOC(=O)/C=C/c1ccc(OC)cc1 | inactive | inactive | inactive | inactive | inactive | inactive |  |  | 34.7 µM (active) |  | inactive | inactive | 13.8 µM (active) | inactive | 
